LANA-H2A inh: blockers of LANA interaction with H2A/H2B – biochemical, FP readout, HTS, primary screen; Protein LANA1 (Human herpesvirus 8 type P (isolate GK18)), Q9QR71; cell-free LANA-H2A/H2B peptide, fluorescence polarization; inhibition, % (concentration not given with the values); 0.6% of 320,000 active; AID 2629, 2010; in the data active = inhibition mostly above about 10%, no sharp cut-off; inactive = mostly below about 6.7%
HDAC3 inh: HDAC3 deacetylase inhibitors, primary screen, biochemical, fluorescence, cell-free homogeneous. recombinant HDAC3, fluorogenic peptide/trypsin coupled. inhibition, % at 8.3 µM. 0.15% of 320,000 active; in the data active = inhibition above about 26%, passing the limit was not always enough; inconclusive = no clear call, values can overlap the other calls
APOBEC3G inh: APOBEC3G DNA deaminase inhibitors, primary screen, biochemical, fluorescence, single-stranded DNA substrate, uHTS; inhibition, % at 20 µM; DNA dC->dU-editing enzyme APOBEC-3G (Homo sapiens), Q9HC16; 0.28% of 330,000 active; recombinant A3G, ssDNA deamination FAM/TAMRA fluorescence; AID 493012, 2011;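 active = inhibition of at least 40% at 20 µM, with no more than 30% in the related APOBEC3A deaminase screen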;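 note: plate controls were DMSO wells with A3G for no effect and wells lacking A3G enzyme for full effect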
Target sequence (Q9HC16 whole entry, looked up): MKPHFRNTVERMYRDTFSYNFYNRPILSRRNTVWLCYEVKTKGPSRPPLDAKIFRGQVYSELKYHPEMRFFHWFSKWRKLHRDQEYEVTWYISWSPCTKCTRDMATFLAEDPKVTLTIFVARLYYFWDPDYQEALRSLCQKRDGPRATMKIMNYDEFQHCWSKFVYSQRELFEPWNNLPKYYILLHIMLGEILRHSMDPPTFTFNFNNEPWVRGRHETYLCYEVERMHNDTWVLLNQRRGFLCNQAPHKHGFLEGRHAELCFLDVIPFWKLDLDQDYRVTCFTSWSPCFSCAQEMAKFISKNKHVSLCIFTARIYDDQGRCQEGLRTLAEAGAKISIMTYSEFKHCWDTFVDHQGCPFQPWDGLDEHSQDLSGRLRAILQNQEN
A3A deaminase: APOBEC3A ssDNA deaminase inhibitors, primary screen, selectivity assay for APOBEC3G inhibitor project, biochemical, FAM/TAMRA oligo cleavage fluorescence | DNA dC->dU-editing enzyme APOBEC-3A (Homo sapiens), P31941 | recombinant A3A, FAM/TAMRA ssDNA deamination fluorescence | inhibition, % at 20 µM | 0.41% of 330,000 active;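 active = at least 40% inhibition at 20 µM here, with at most 30% in a related deaminase screen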;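 note: plate controls were A3A with DMSO for no effect and wells lacking A3A enzyme for full effect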
A3G conf: APOBEC3G deaminase inhibitor retest, confirmation, biochemical, fluorescence, single-stranded DNA substrate, single concentration; recombinant A3G ssDNA deaminase, UDG/FAM-TAMRA fluorescence; 72% of 890 active; shares compounds with APOBEC3G inh; inhibition, % at 20 µM;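 active = inhibition reaching a set limit in any replicate at 20 µM, the limit being 80% of the first screen's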
UDG ctr A3G: E. coli UDG inhibitors, confirmation, counter-screen for APOBEC3G inhibitor project, biochemical, single concentration, fluorescence, FAM/TAMRA oligo; inhibition, % at 20 µM; shares compounds with APOBEC3G inh; UDG counterscreen; 710 tested, under 10 active;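 active = compounds giving 40% or more inhibition at 20 µM in any one of the three replicates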;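 note: plate controls were DMSO wells with UDG and oligo for no effect and DMSO wells lacking both for full effect; inhibitors lower the FAM signal released by uracil excision and alkaline cleavage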
Target sequence (P12295 whole entry, looked up): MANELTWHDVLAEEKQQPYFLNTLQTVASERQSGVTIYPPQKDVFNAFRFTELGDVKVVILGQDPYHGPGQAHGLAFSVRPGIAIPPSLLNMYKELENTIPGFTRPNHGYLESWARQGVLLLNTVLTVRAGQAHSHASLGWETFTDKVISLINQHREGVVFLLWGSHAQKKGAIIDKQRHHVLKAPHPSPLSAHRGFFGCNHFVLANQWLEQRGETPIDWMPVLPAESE
* = called active by the depositor; ? = inconclusive; . = no result given; ! = not active in a repeat. Shown are actives, neighbours in structure and some others; about 1.4% of the full set was active somewhere.

SMILES | LANA-H2A inh | HDAC3 inh | APOBEC3G inh | A3A deaminase | A3G conf | UDG ctr A3G
Cn1c(C(=O)N[C@@H](Cc2ccccc2)C(=O)O)cc2cc(F)ccc21 | 0 | 1 | 43* | -1 | -2 | 2
CCCOc1ccc(CCc2n[nH]c(=S)n2-c2ccccc2)cc1 | 1 | 3 | -4 | -2 | . | .
CCOc1ccccc1N1C(=O)CC(Sc2n[nH]c(-c3ccccc3)n2)C1=O (stereo not given) | 6 | 9 | 58* | -2 | 66* | 0
Cc1ccccc1C(=O)NCC(=O)NNC(=S)NC(=O)c1ccccc1 | -1 | 4 | 43* | -1 | 16 | -23
S=c1[nH]nc(-c2cc(-c3ccccc3)n[nH]2)n1/N=C/c1cccc(Cl)c1 | 2 | ? | 53* | -7 | 7 | 8
COc1ccccc1NS(=O)(=O)c1cc(NC(=O)c2ccc(Cl)nc2)ccc1N1CCCC1 | 4 | 17 | 66* | 2 | 68* | -4
CCOC(=O)C1=C(C)NC(C)=C(C(=O)OCC)C1C(=O)OCC(N)=O | -1 | -4 | -5 | -3 | . | .
CSc1nc2c(c(=O)[nH]c(=O)n2C)n1Cc1ccc(Cl)cc1 | 15 | 1 | 53* | 1 | 56* | -3
O=C(NCCS(=O)(=O)NCc1ccccc1Cl)c1ccccc1 | -1 | 1 | 0 | 1 | . | .
CC[C@H]1CCCCc2ccccc2[C@@H](C(=O)C[C@@H](O)CC(C)=O)OC1=O | -2 | -3 | -6 | -4 | . | .
O=C(NC(=S)NNC(=O)c1ccccc1[N+](=O)[O-])c1ccccc1 | 7 | -3 | 46* | -4 | 31* | 3
O=C(OCCOCCN=C1NS(=O)(=O)c2ccccc21)c1ccccc1Br | 1 | -4 | 6 | -3 | . | .
COc1cccc(CN2CC(C(=O)N(C)Cc3[nH]c4ccccc4c3C)CCC2=O)c1 (stereo not given) | 2 | 6 | -7 | -5 | . | .
N#Cc1c(N)sc(=S)c2c1CCCC2 | -13 | -2 | 47* | 24 | 25 | .
N#Cc1c(SCC(=O)Nc2nc3ccccc3s2)sc2c(O)cc(=O)[nH]c12 | . | 3 | 64 | 78 | . | .
N#CC1(NC(=O)COC(=O)c2ncc(Cl)c(Cl)c2Cl)CCCCC1 | -8 | -2 | -7 | 2 | . | .
O=[N+]([O-])c1ccc(Cl)c(/C=N/n2c(-c3cccnc3)n[nH]c2=S)c1 | -2 | -1 | 48* | 4 | 25 | .
COc1ccc(/C=N/n2c(-c3n[nH]c4c3CCC4)n[nH]c2=S)c(OC)c1OC | -5 | -1 | 49* | -5 | 82* | -3
CCCN(Cc1nnc(-c2ccccc2Cl)o1)C(=O)COc1ccc(Cl)cc1 | -3 | 1 | -7 | -1 | . | .
C=CCn1c(SCC(=O)c2cccs2)nc2sc(C)c(C)c2c1=O | 0 | 6 | -1 | 0 | . | .
NC(=O)CSc1nc2cc(S(=O)(=O)N3CCOCC3)ccc2o1 | -1 | 1 | 43* | 3 | 24* | -2
CC(Sc1ccc2nnc(-c3ccc(F)cc3)n2n1)C(=O)O (stereo not given) | -6 | -1 | 42* | 0 | 52* | -3
CCc1cc(-c2n[nH]c(=S)n2CC)cs1 | -2 | 9 | 52* | -3 | 83* | 0
S=c1[nH]ncn1/N=C/c1ccc(Br)cc1 | -9 | 0 | 44* | -5 | 100* | -1
CC(=O)/C(=N/Nc1ccccc1C)N1CCOCC1 | 1 | -10 | 41* | 0 | 36* | 0
SMILES | LANA-H2A inh | HDAC3 inh | APOBEC3G inh | A3A deaminase | A3G conf | UDG ctr A3G
c1ccc(SSc2ccccn2)nc1 | 2 | 5 | 64* | -4 | 88* | -4
O=C(Nc1ccc(N2CCOCC2)cc1)C1CCN(S(=O)(=O)c2ccccc2F)CC1 | -2 | -5 | -2 | 7 | . | .
CCn1nc(C)c(CNC(=O)C2CCC(=O)N(CCc3ccc(Cl)cc3)C2)c1C (stereo not given) | -5 | 2 | 44* | 6 | -1 | .
O=[N+]([O-])c1cccc(/C=N/n2c(-c3cccnc3)n[nH]c2=S)c1 | -3 | ? | 69* | 1 | 74* | 3
COc1cccc(/C=N/n2c(-c3cc(C)[nH]n3)n[nH]c2=S)c1OC | 8 | 15 | 43* | -3 | 85* | -4
COc1ccc(CCNC(=S)N2CCN(S(=O)(=O)c3ccc(C)cc3)CC2)cc1 | 2 | -2 | -8 | -1 | . | .
Clc1ccccc1CSc1ncn(-c2ccccc2)n1 | -1 | -4 | 2 | 4 | . | .
O=C(CN1c2cccc3cccc(c23)S1(=O)=O)N1CCCCC1 | 1 | -8 | 1 | 1 | . | .
CCc1cc2c(COC(=O)c3cccc(NS(C)(=O)=O)c3)cc(=O)oc2cc1O | 2 | -11 | -4 | 3 | . | .
CCN1CCN(c2ccc(S(=O)(=O)N3CCOCC3)cc2NC(=O)c2ccc(C)c(C)c2)CC1 | -1 | 4 | -6 | 24 | . | .
C[C@H](CO)N1C[C@H](C)[C@@H](CN(C)C(=O)Nc2ccc3c(c2)OCO3)Oc2ccc(NS(=O)(=O)c3ccccc3)cc2C1=O | 0 | 1 | -9 | -2 | . | .
COCCCC/C(=N\OCCN)c1ccc(C(F)(F)F)cc1 | -2 | -1 | 81*! | 0 | -6 | 0
COc1ccc(OC)c(N=c2ssnc2Cl)c1 | -4 | 12 | 74* | 1 | 69* | -4
Cc1cnc(NC(=O)C2CC(=O)N(c3ccc4c(c3)OCCO4)C2)s1 (stereo not given) | 4 | -9 | -4 | -2 | . | .
COc1ccccc1NC(=O)CN1CCN(CC(=O)Nc2ccc(C)c(F)c2)CC1 | 1 | -2 | -6 | -3 | . | .
COc1ccc(CNC(=O)C2CCCN(c3nc4ccccc4o3)C2)c(OC)c1 (stereo not given) | -2 | 1 | -7 | -2 | . | .
COc1cccc2c(C)nc(Nc3nc(CSc4nnc(C)s4)cc(=O)[nH]3)nc12 | -1 | 2 | 41* | 25 | 5 | .
COc1ccc(-c2sc3ccc(N4CCOCC4)cc3c2C#CCCO)cc1 | 5 | 15 | -6 | -2 | . | .
CC1(C)C(=O)Nc2ccccc2N1C(=O)COC(=O)c1ccc(NC(N)=O)cc1 | . | . | 5 | 37 | . | .
CC(=O)N1N=C(c2cccs2)CC1c1cccs1 (stereo not given) | 0 | -9 | -8 | -2 | . | .
O=C(CCN1CCOCC1)Nc1ccc(Cl)cc1 | 0 | 0 | -6 | -6 | . | .
COc1ccc(OC)c(C(=O)c2coc3ccc(OC(C)=O)cc23)c1 | -4 | 2 | 79* | 1 | -2 | .
COc1cccc(C2CC(=O)N3CN(c4ccccc4F)CSC3=C2C#N)c1 (stereo not given) | -2 | . | 57* | -2 | 31* | -2

Assay outcomes (PubChem BioAssay)
